This is part of a sample that, as a whole, favours compounds with a hit. Of some 83,000 tested, about 20% had one in any assay.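 The endpoint reported here, percent growth, reads 100 for growth as untreated, 0 for no net growth and -100 for all cells dead.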 Activity calls are given as the source filed them.
These compounds were tested on RPMI-8226 leukemia (assay: NCI-60 one-dose screen, 48 h (100 = growth as untreated, 0 = no growth, -100 = all killed)). Settings: 10 µM unless noted.
Experimental: Growth inhibition of the RPMI-8226 human tumor cell line is measured as a screen for anti-cancer activity. Cells are grown in 96 well plates and exposed to the test compound for 48 hours. Compounds are tested at a single concentration, which is 10^-5 M for most compounds. The reported endpoint is percent growth (GI% or GIPRCNT), where numbers from 0 - 100% represent growth inhibition, and numbers from -100% - 0 represent cell death. For example, a value of 40 represents 60% growth inhibition. A value of 0 means no net growth occurred over the course of the experiment. A value of -40 indicates 40% of cells at the beginning of the experiment died by the end of the experiment. A value of -100 means all cells are dead at the end of the experiment.
NCI-60 Human Tumor Cell Lines Screen was performed using the standard one-dose NCI protocol, which is described in more detail at https://dtp.cancer.gov/discovery_development/nci-60/default.htm.
Compounds with GIPRCNT values below 10 were considered active. Activity score was based on GIPRCNT using the following formula: […]
Score is 0 for GIPRCNT values of 100 or above, 50 for GIPRCNT values of 0, and 100 for GIPRCNT values of -100.
COC1=C(OC)C(=O)C(CCCCCCCCCCO)=C(C)C1=O was tested, and the growth was 76% (inactive).
With C#CC#CC#CC#CC#CC#CC#CC#CC[C@@H]1OC[C@H](COC(=O)O[C@@H](C(=O)O[C@H]2C[C@@]3(O)[C@@H](OC(=O)c4ccccc4)[C@@H]4[C@]5(OC(C)=O)CO[C@@H]5C[C@H](O)[C@@]4(C)C(=O)[C@H](OC(C)=O)C(=C2C)C3(C)C)[C@@H](NC(=O)c2ccccc2)c2ccccc2)O1 the growth was 9.65% (active).
O=C(Nc1ccc(Oc2cccc(F)c2)c(Cl)c1)c1cnccn1 was tested, and the growth was 18% (inactive).
O=c1c(Cc2ccc(F)cc2)cc(-c2ccccc2)nn1C/C(=N/O)c1ccccc1 was tested, and the growth was 25.6% (inactive).
For Cc1c(N2CCCCC2)[nH]c2ccccc12, the growth was 62.6% (inactive).
With Nc1ncc(-c2ccc3ncnc(N4CCc5cc(F)c(Cl)cc54)c3c2)cc1C=O the growth was -4.54% (active).
With Cc1cc(N2CCOCC2)nc(N(CCCNc2ccnc3cc(Cl)ccc23)Cc2ccc3c(c2)OCO3)n1 the growth was -2.52% (active).
With CC(=O)O[C@H]1C[C@@]2(C)[C@@H](C[C@@H](O)[C@H]3[C@@]4(C)CC[C@H](N5CCCC5)[C@@H](C)[C@@H]4CC[C@@]32C)/C1=C(\CCC=C(C)C)C(=O)O the growth was 88.1% (inactive).
In the case of COC12C=C/C(=C(/C(=O)OCc3ccccn3)C(=O)CCCCCCCCC3(OC)C=C/C(=C(/C(=O)OCc4ccccn4)C(=O)CCCCCCCC1)O3)O2, the growth is reported as -14.8% (active).
For CC(=O)Oc1ccccc1C(=O)N(Cc1ccc2c(Cl)cc(Cl)c(O)c2n1)c1ccccc1, the growth was 36.1% (inactive).
With NC(=O)[C@@H]1Cc2ccccc2CN1C(=O)c1ccc2c(c1)Cc1ccccc1-2 the growth was 60.1% (inactive).
Cn1cc(-c2ccc3occ(-c4cccc(-c5ccncc5)c4)c3n2)cn1 was tested, and the growth was 0.0083% (active).
In the case of O=C(/C=C/c1ccc([N+](=O)[O-])cc1)c1cccc(Nc2nc(Nc3ccccc3)nc(Nc3ccccc3)n2)c1, the growth is reported as -60.2% (active).
For Cc1ccc(C(F)(F)F)cc1N1CCN(C(=O)[C@H]2C[C@H]2c2ccc(C(F)(F)F)nc2)CC1, the growth was 66.1% (inactive).
O=c1c(/C=C/c2c(O)ccc3ccccc23)nnc2sc(-c3cccc([N+](=O)[O-])c3)nn12 was tested, and the growth was 57.3% (inactive).
In the case of O=C1/C(=C/c2ccc(Br)cc2)COc2ccc(O)cc21, the growth is reported as -23.7% (active).
For O=C(O)COc1ccc(F)cc1, the growth was 97.5% (inactive).
For COCCn1cc(-c2nc(-c3cc4cccnc4n3C)cs2)c2cc(OC)ccc21, the growth was 41% (inactive).
In the case of C#C[C@]1(O)CC[C@H]2[C@@H]3CC=C4c5sc(-c6cccc(C)c6)nc5CC[C@]4(C)[C@H]3CC[C@@]21C, the growth is reported as -6.87% (active).
For CC(=O)[C@H]1CC[C@]2(C)[C@@H]1CC[C@@H]1[C@@]3(C)C/C(=C/c4cccnc4)C(=O)C(C)(C)[C@@H]3CC[C@]12C, the growth was 8.88% (active).
In the case of N#C/C(Sc1nc2sc3c(c2c(=O)n1Cc1ccccc1)CCCC3)=C1/SC=C(c2ccc(Cl)cc2)N1c1ccccc1, the growth is reported as 68.3% (inactive).
With CC1=C([Se]CC(OC(=O)[C@@H](CO)NC(=O)OC(C)(C)C)C(=O)NCCCCCC(=O)OCc2ccccc2)C(=O)c2ccccc2C1=O (stereo not given in full) the growth was -28.9% (active).
For COC(CCP(=O)(c1ccccc1)c1ccccc1)(C(=O)c1ccccc1)c1ccccc1 (stereo not given), the growth was 4.88% (active).
For C(CCCSC1=NCCN1)CCSC1=NCCN1, the growth was 107% (inactive).
In the case of CC(=O)c1ccc(Nc2nccc(-c3ccc(Cl)cc3)n2)cc1, the growth is reported as 93.6% (inactive).
For COc1ccc2c(c1)C(c1c[nH]c3ccccc13)(c1c[nH]c3ccccc13)CCO2, the growth was 33.3% (inactive).
With CN1CCN(Cc2ccc(NC(=O)c3cncc(C#Cc4c(N)ncc5c(F)cccc45)c3)cc2C(F)(F)F)CC1 the growth was -26.5% (active).
In the case of O=C(/C=C/c1ccco1)Nc1ncc(Cc2ccc(F)cc2)s1, the growth is reported as 32.4% (inactive).
For Cc1cccc(CN(Nc2ccccc2)c2ccccc2)n1, the growth was 96.3% (inactive).
Cc1nc2c(c(-c3ccccc3)n1)Cc1c(ccc3ccccc13)O2 was tested, and the growth was 87% (inactive).
For CCC(=C(c1ccc(OCCN(CC)CC)cc1)c1ccc(OCCN(CC)CC)cc1)c1ccc(Cl)cc1, the growth was -48.5% (active).
For CNC1=C([N+](=O)[O-])C(c2ccc(OC)cc2)C(C#N)=C(c2ccc[nH]2)O1 (stereo not given), the growth was 96.2% (inactive).
CCOC(=O)c1ccc2c(c1)[n+](=O)c(C(C)=O)c(C(F)(F)F)n2[O-] was tested, and the growth was 8.56% (active).
CC(C)(C)n1cc(-c2ccnc(NCCNS(=O)(=O)c3cccc4ccccc34)c2)c(-c2cccc(O)c2)n1 was tested, and the growth was 27.4% (inactive).
In the case of CC(C)n1cc(C2=C(c3cccc4ccccc34)C(=O)NC2=O)c2cc(Br)ccc21, the growth is reported as 92.1% (inactive).
For O=C1CCC(C(=O)N/N=C/c2ccc([N+](=O)[O-])cc2)N1 (stereo not given), the growth was 100% (inactive).
In the case of Oc1ccc(C(c2ccc(O)cc2)c2ccc(Cl)cn2)cc1, the growth is reported as 98.2% (inactive).
With COC1CC(O)C2=C(CC3C(/C(C)=C\CC=C(C)C)CCC3(C)O2)C1=O (stereo not given) the growth was 93.6% (inactive).
With C#CCOc1ccc(C2=NN(C)C3N=C(Cl)c4ncn(C)c4N23)cc1OCC#C (stereo not given) the growth was 92.4% (inactive).
With O=C(CNc1ncco1)Nc1ccc(S(=O)(=O)c2ccc(NC(=O)CNc3ncco3)cc2)cc1 the growth was 11.2% (inactive).
